Compound activity deposited in PubChem BioAssay by National Center for Advancing Translational Sciences (NCATS).
Luciferase inh: Photinus pyralis luciferase inhibition; Potency, µM (top dose mostly 115 µM), most hits filed as inhibitors; AID 1347043; purified P. pyralis luciferase, luminescence, biochemical; actives 2.5% (n = 76,000); further: nearly all actives have a fitted effect of over 65% in size
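Luminescence read by CCD imaging after purified firefly luciferase (10nM final) was added to substrate buffer holding 10uM D-luciferin and 10uM ATP, pH 7.5, pre-dosed with compound.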
HEK cytotox: HEK 293 cell cytotoxicity; Potency, µM (doses to about 115 µM), for the others: at the top dose activity change, negative = cytotoxicity, usual class: inhibitors; AID 1345083; HEK 293 viability, ATP luminescence (CellTiter-Glo), 48-72 h; actives 6.6% (n = 94,000); further: nearly all actives have a fitted effect of over 60% in size
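Read-out: CellTiter-Glo ATP luminescence. Cells: HEK 293, 250 cells/well. Exposure: 48 or 72 hr, 37 degree Celsius.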
GPT2 inhibitor: GPT2 alanine aminotransferase inhibition; Recombinant GPT2, coupled pyruvate oxidase/HRP Amplex Red fluorescence; actives 0.25% (n = 100,000); Potency, µM (highest dose often 57.7 µM), inactives show at the highest dose activity change, negative = inhibition, usual class: inhibitors; AID 1671188; Q8TD30; further: nearly all actives have a fitted effect of over 60% in size
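Fluorescence read-out: pyruvate from GPT2 turnover coupled to pyruvate oxidase, HRP and Amplex Red (0.2mM ThPP, 0.2U/mL PO and HRP, 50uM Amplex final). Substrates 250uM a-KG, 2mM L-alanine; enzyme 10ng/uL; 30 min RT.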
hNpr1 antagonist: human Npr1 receptor antagonism; P16066; HEK293 hNpr1 GloSensor cGMP, ANP-stimulated luminescence; Potency, µM (series often up to 46.3 µM), without a hit: top-dose activity change, negative = inhibition, actives largely listed as inhibitors; actives 1.6% (n = 76,000); calls by dose curve; further: nearly all actives have a fitted effect of over 60% in size
Target sequence (P16066 whole entry, looked up): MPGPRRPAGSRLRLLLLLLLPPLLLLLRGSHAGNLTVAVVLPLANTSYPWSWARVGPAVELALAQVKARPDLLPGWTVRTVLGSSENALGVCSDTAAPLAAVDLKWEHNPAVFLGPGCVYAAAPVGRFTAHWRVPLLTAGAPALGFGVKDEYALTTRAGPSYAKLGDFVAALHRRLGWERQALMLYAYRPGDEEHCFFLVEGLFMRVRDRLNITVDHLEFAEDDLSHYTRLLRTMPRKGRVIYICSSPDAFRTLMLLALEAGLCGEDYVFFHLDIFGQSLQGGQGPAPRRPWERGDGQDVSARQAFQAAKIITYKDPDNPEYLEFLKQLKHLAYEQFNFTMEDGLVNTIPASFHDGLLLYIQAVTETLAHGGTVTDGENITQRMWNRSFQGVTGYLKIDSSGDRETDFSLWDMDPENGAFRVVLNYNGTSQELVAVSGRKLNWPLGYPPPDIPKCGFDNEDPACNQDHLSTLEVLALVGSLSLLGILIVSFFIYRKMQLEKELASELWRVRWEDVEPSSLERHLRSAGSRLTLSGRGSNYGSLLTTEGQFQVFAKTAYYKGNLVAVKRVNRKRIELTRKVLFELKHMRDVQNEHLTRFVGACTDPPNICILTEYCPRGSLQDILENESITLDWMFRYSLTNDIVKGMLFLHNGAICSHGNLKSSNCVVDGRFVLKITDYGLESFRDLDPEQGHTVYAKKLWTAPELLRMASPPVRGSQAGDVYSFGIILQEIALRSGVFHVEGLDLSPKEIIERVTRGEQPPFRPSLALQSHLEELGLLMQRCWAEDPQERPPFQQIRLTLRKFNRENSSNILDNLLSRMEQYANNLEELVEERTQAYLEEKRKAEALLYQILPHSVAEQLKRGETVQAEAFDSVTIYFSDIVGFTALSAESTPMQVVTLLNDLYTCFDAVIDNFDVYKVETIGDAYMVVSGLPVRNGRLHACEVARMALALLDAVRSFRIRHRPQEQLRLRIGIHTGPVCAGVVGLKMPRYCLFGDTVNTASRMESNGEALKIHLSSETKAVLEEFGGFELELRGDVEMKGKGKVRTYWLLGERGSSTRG
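Compound pre-incubated 30 min at room temperature on GloSensor-loaded HEK293 cells stably carrying hNpr1 and the pGS-40F cGMP biosensor. Stimulation uses hNppA at 0.1 nM final; luminescence is taken at baseline and 20 min post-agonist.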
3T3 cytotox: kills NIH 3T3 cells; Potency, µM (highest dose often 96.7 µM), for inactives: at the highest dose activity change, negative = cytotoxicity, actives largely listed as inhibitors; actives 4.3% (n = 94,000); NIH 3T3 viability, CellTiter-Glo ATP luminescence, 48-72 h; further: nearly all actives have a fitted effect of over 55% in size
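Luminescent ATP readout (CellTiter-Glo, 10 min RT) after 48 or 72 hr compound exposure of NIH 3T3 cells seeded at 400 cells/well in 1536-well format; quantitative HTS.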
Numbers without * were called inactive; [ ] = another dose, or the depositor's remark. In the library only some 10% were active in any assay of this set; here they are far more common. Unless noted, the call rests on the fitted dose curve; in most records, active means well fitted curve in the direction sought with a large enough effect; inconclusive means small, poorly fitted or top-dose-only effect, or another doubt; inactive means no such curve, though single readings can be large; an effect the other way counts as inactive or inconclusive. On the % scale 0 is the no-effect control and ±100 the full control effect; potency means the concentration at half of the fitted maximal effect.

What do the screens show for `CC(=O)c1ccc(NC(=O)N2C[C@@H]3C[C@H](C2)c2ccc(NC(=O)Nc4cccc(F)c4)c(=O)n2C3)cc1`?
Luciferase inh: 35µM*; HEK cytotox: -1%; GPT2 inhibitor: inactive; hNpr1 antagonist: 1%; 3T3 cytotox: -21%

How did O=C(C1CC1)N1CCC(C(=O)N2CCC(N3CCOC3=O)CC2)CC1 do in these assays?
HEK cytotox: -5%; GPT2 inhibitor: inactive; 3T3 cytotox: inactive

How did O=C(Cn1cnc2sccc2c1=O)NC1CCCc2c1[nH]c1ccccc21 (stereo not drawn) do in these assays?
Luciferase inh: inactive; HEK cytotox: inconclusive; GPT2 inhibitor: inconclusive; hNpr1 antagonist: -11%; 3T3 cytotox: -17%

How did CCOc1ccccc1NC(=O)c1cc2c(N3CCSCC3)nc(C)cn2n1 do in these assays?
Luciferase inh: inactive; HEK cytotox: 35µM*; GPT2 inhibitor: -4%; hNpr1 antagonist: -4%; 3T3 cytotox: inconclusive

What do the screens show for `O=C(c1ccc2ncccc2c1)N1CCCN(c2cc(-c3ccc(Cl)cc3)[nH]n2)CC1`?
Luciferase inh: inactive; HEK cytotox: 35µM*; GPT2 inhibitor: -21%; hNpr1 antagonist: inconclusive; 3T3 cytotox: inconclusive

Results for CCOC(=O)C1CCN(C(=O)CC(c2ccc(OC)c(OC)c2)c2c[nH]c3c(CC)cccc23)CC1 (stereo not drawn) ?
Luciferase inh: inactive; HEK cytotox: 79µM*; GPT2 inhibitor: 3%; hNpr1 antagonist: 3%; 3T3 cytotox: inconclusive

How did O=C(COc1ccc(-c2nnc3n2CCCC3)cc1)Nc1cccc(Br)c1 do in these assays?
Luciferase inh: inactive; HEK cytotox: inconclusive; GPT2 inhibitor: 4%; hNpr1 antagonist: 3%; 3T3 cytotox: inconclusive

What do the screens show for `CN(Cc1ccc(-n2cccn2)cc1)Cc1nc(Cc2cccc(F)c2)no1`?
Luciferase inh: inactive; HEK cytotox: inconclusive; GPT2 inhibitor: inactive; hNpr1 antagonist: 2%; 3T3 cytotox: -20%

How did COc1ccc(OCc2nc3c(n2Cc2ccccc2)C(=O)N(Cc2ccccc2)CCN3)cc1OC do in these assays?
Luciferase inh: inactive; HEK cytotox: inconclusive; GPT2 inhibitor: -7%; hNpr1 antagonist: 2%; 3T3 cytotox: inconclusive

How did CN(C)C[C@@H]1CN(Cc2ccccc2)C[C@H]1NC(=O)NCc1ccco1 do in these assays?
Luciferase inh: inactive; HEK cytotox: inactive; GPT2 inhibitor: inactive; hNpr1 antagonist: -4%; 3T3 cytotox: inactive

How did N#Cc1ccc(CN2CCC(c3nc4ccc(F)cc4c(=O)[nH]3)CC2)cc1 do in these assays?
HEK cytotox: -29%; GPT2 inhibitor: inactive; 3T3 cytotox: -21%

How did C#CCNC(=O)C1CCCN(Cc2cccc(-c3ccc(F)cc3F)c2)C1 (stereo not drawn) do in these assays?
HEK cytotox: 45µM*; GPT2 inhibitor: 2%; 3T3 cytotox: inconclusive

How did Cc1nc(-c2ccc(Cl)cc2)n(Cc2ccc(F)c(F)c2)c(=O)c1CCO do in these assays?
Luciferase inh: inactive; HEK cytotox: 45µM*; GPT2 inhibitor: inactive; hNpr1 antagonist: -23%; 3T3 cytotox: inconclusive

What do the screens show for `O=C(c1cccc(Cl)c1)N1CCCC(C(=O)N2CCCC2c2nc3ccncc3[nH]2)C1` (stereo not drawn)?
HEK cytotox: 2%; GPT2 inhibitor: inactive; 3T3 cytotox: -24%

How did O=[S+]([O-])(NC1CCN(c2nccc(Nc3ccccc3F)n2)CC1)c1cccs1 do in these assays?
HEK cytotox: 45µM*; GPT2 inhibitor: -2%; 3T3 cytotox: 45µM*

Results for O=C(C1CCCN([S+](=O)([O-])c2cccs2)C1)N1CCC(N2CCOCC2=O)CC1 (stereo not drawn) ?
HEK cytotox: -8%; GPT2 inhibitor: -12%; 3T3 cytotox: -7%

What do the screens show for `COCCC(=O)N1CCC2(CC1)C(=O)N(C)c1ccccc12`?
Luciferase inh: inactive; HEK cytotox: 2%; GPT2 inhibitor: -7%; hNpr1 antagonist: 3%; 3T3 cytotox: inconclusive

What do the screens show for `CCc1cccc2c(C(CC(=O)NCCC(C)C)c3cccc(OC)c3OC)c[nH]c12` (stereo not drawn)?
Luciferase inh: inactive; HEK cytotox: 45µM*; GPT2 inhibitor: inconclusive; hNpr1 antagonist: -1%; 3T3 cytotox: inconclusive

What do the screens show for `COc1ccc(CNC(=O)c2ccc(-c3ccc(N4CCSCC4)nc3)cc2)cc1OC`?
Luciferase inh: inconclusive; HEK cytotox: inconclusive; GPT2 inhibitor: inactive; hNpr1 antagonist: 10µM*; 3T3 cytotox: inconclusive

Results for CCc1cccc2c(C(CC(=O)N3CCC(C)CC3)c3cccc(C)c3)c[nH]c12 (stereo not drawn) ?
Luciferase inh: inactive; HEK cytotox: 35µM*; GPT2 inhibitor: inactive; hNpr1 antagonist: 3%; 3T3 cytotox: inconclusive

Results for O=C(c1c[nH]c2ccccc12)N1CCC2(CC1)CNS(=O)(=O)c1cccnc1O2 ?
HEK cytotox: -17%; GPT2 inhibitor: -6%; 3T3 cytotox: -14%

Results for COc1ccc(Nc2ccnc(N3CCN([S+](=O)([O-])c4cccc(C(F)(F)F)c4)CC3)n2)cc1 ?
HEK cytotox: 32µM*; GPT2 inhibitor: inconclusive; 3T3 cytotox: inconclusive

How did NS(=O)(=O)OC[C@@H]1C[C@@H](n2ccc3c(N[C@H]4CCc5ccccc54)ncnc32)C[C@@H]1O do in these assays?
GPT2 inhibitor: -18%

How did Cc1noc(-c2ccc3c(c2)OCO3)c1C(=O)N1CCC(Cc2ccc(F)cc2)CC1 do in these assays?
Luciferase inh: inactive; HEK cytotox: 28µM*; GPT2 inhibitor: -5%; hNpr1 antagonist: inconclusive; 3T3 cytotox: 35µM*

How did Cc1cc(C)cc(-c2ccc(CN3CCCC(N[S+](=O)([O-])c4cccs4)C3)cc2)c1 (stereo not drawn) do in these assays?
HEK cytotox: 35µM*; GPT2 inhibitor: inactive; 3T3 cytotox: 32µM*

Results for Cc1ccc(NC(=O)Nc2ccccc2)c(=O)n1CC(=O)N1CCN(c2ccccc2)CC1 ?
Luciferase inh: 11µM*; HEK cytotox: inconclusive; GPT2 inhibitor: inactive; hNpr1 antagonist: -1%; 3T3 cytotox: inactive
